From the supplement of paper PMC4100887 come the findings set out here.

Each structure is given as a SMILES string. Structures can show the parent of a compound that is named as a salt. ± gives the standard deviation of the averaged measurements.

For the assay, the system named is K562. Kind of assay: relative cell viability (ATPlite) vs untreated control, with imatinib (fraction); higher = less toxic. The conditions noted are these: 1 µM; 72 h; imatinib 0.125 µM.
Compound `N#CCCc1ccc2c(c1)-c1[nH]c3ccc([N+](=O)[O-])cc3c1CC(=O)N2` [Alsterpaullone, 2-Cyanoethyl] came in with a relative cell viability of 0.153 ± 0.036.

`O=C1Nc2ccc(Cl)cc2/C1=C/c1cc(Cl)c(O)c(Cl)c1` [PKR Inhibitor, Negative Control] returned a relative cell viability of 0.721 ± 0.058.

`O=C1NC(=O)C(c2cn(CCCO)c3ncccc23)=C1c1cnccn1` [GSK-3b Inhibitor XI] gave a relative cell viability of 0.757 ± 0.046.

With `O=c1[nH][nH]c2nnc(-c3c(-c4ccccc4)nn4ccccc34)cc12` [ERK Inhibitor II, Negative control], the relative cell viability turned out to be 0.758 ± 0.019.

`O=C(Nc1cccc(Nc2nccc(Nc3cccc(C(F)(F)F)c3)n2)c1)C1CC1` [Aurora Kinase Inhibitor III] returned a relative cell viability of 0.755 ± 0.05.

Turning to `Cn1sc(=O)n(Cc2ccccc2)c1=O` [GSK-3b Inhibitor I], the relative cell viability was 0.704 ± 0.031.

With `COc1cc2ncnc(N3CCN(C(=O)Nc4ccc(Oc5ccccc5)cc4)CC3)c2cc1OC` [PDGF Receptor Tyrosine Kinase Inhibitor III], the relative cell viability turned out to be 0.649 ± 0.029.

With `CCN(CC)C(=O)c1ccc(Nc2nc(OCC3CCCCC3)c3[nH]cnc3n2)cc1` [Cdk2 Inhibitor IV, NU6140], the relative cell viability was found to be 0.672 ± 0.031.

As for `O=C1Nc2ccc(Br)cc2/C1=C/c1cc2c([nH]1)CCCC2` [VEGF Receptor 2 Kinase Inhibitor II], the relative cell viability is 0.782 ± 0.054.

`N#Cc1cc([N+](=O)[O-])c2sc(C(N)=O)[n+]([O-])c2c1` [Polo-like Kinase Inhibitor II, BTO-1] displayed a relative cell viability of 0.709 ± 0.056.

Compound `CN(C)CCCn1cc(C2=C(c3c[nH]c4ccccc34)C(=O)NC2=O)c2ccccc21` [Bisindolylmaleimide I] returned a relative cell viability of 0.137 ± 0.042.

Take `N#CC(c1ccnc(NCCc2cccnc2)n1)c1nc2ccccc2s1` (configuration not stated) [JNK Inhibitor V]: the relative cell viability came out at 0.703 ± 0.056.

Compound `CS(=O)(=O)c1ccc(-c2nc(-c3ccc(F)cc3)c(-c3ccncc3)[nH]2)cc1` returned a relative cell viability of 0.703 ± 0.043.

`c1nc2c(NC3CCCCC3)nc(Nc3ccc(N4CCOCC4)cc3)nc2[nH]1` [Reversine] came in with a relative cell viability of 0.398 ± 0.075.

As for `O=c1c2ccccc2[nH]c(=S)n1CCN1CCC(=C(c2ccc(F)cc2)c2ccc(F)cc2)CC1` [Diacylglycerol Kinase Inhibitor II], the relative cell viability worked out at 0.768 ± 0.07.

`Nc1n[nH]c(N)c1N=Nc1ccc(O)cc1` [Cdk9 Inhibitor II] came in with a relative cell viability of 0.765 ± 0.035.

Consider `O=Nc1c(-c2c(O)[nH]c3cc(Br)ccc23)[nH]c2ccccc12` [GSK-3 Inhibitor IX], for which the relative cell viability was 0.599 ± 0.044.

On to `c1cc(-c2cnn3cc(-c4ccc(OCCN5CCCCC5)cc4)cnc23)ccn1` [AMPK Inhibitor, Compound C], for which the relative cell viability was 0.834 ± 0.051.

In turn, `Cc1cc(Nc2nc(-c3ccccc3)nc3ccccc23)n[nH]1` [GSK-3 Inhibitor XIII] had a relative cell viability of 0.711 ± 0.034.

With `CN[C@@H]1C[C@H]2O[C@@](C)([C@@H]1OC)n1c3ccccc3c3c4c(c5c6ccccc6n2c5c31)C(=O)N[C@H]4O`, the relative cell viability worked out at 0.14 ± 0.026.

`O=C(Nc1cc(Cl)cc2c1[nH]c1cnccc12)c1cccnc1` [IKK Inhibitor X] returned a relative cell viability of 0.804 ± 0.023.

`NCCNc1ncc(C(N)=O)c(Nc2cccc(C(F)(F)F)c2)n1` [Syk Inhibitor II] showed a relative cell viability of 0.773 ± 0.048.

Regarding `O=C1NC(=O)C(c2c[nH]c3ccccc23)=C1c1c[nH]c2ccccc12` [Bisindolylmaleimide IV], the relative cell viability amounted to 0.851 ± 0.024.

Compound `COc1cc2ncnc(Nc3cccc(O)c3)c2cc1OC` [WHI-P180, Hydrochloride] displayed a relative cell viability of 0.366 ± 0.045.

With `COc1cc(Nc2ncc3ccn(-c4cccc(CCC#N)c4)c3n2)cc(OC)c1OC` [Keratinocyte Differentiation Inducer], the relative cell viability was 0.459 ± 0.35.

In the case of `CCN(CC)CCCCN1c2ccccc2Oc2ccc(Cl)cc21` [Akt Inhibitor X], the relative cell viability amounted to 0.77 ± 0.061.

The compound `COc1nccc(-c2c(-c3ccc(F)cc3)ncn2C2CCC(O)CC2)n1` (configuration not stated) gave a relative cell viability of 0.794 ± 0.067.

On to `NCCCn1cc(C2=C(c3c[nH]c4ccccc34)C(=O)NC2=O)c2ccccc21` [Bisindolylmaleimide III, Hydrochloride], for which the relative cell viability came to 0.776 ± 0.042.

`O=C(c1ccc(Nc2nccc(-c3cc4ccccc4s3)n2)cc1)N1CCC(N2CCCC2)CC1` [IKK Inhibitor VII] displayed a relative cell viability of 0.632 ± 0.031.

For `COc1ccc2c(c1)c1c3c(c4c5ccccc5n(C)c4c1n2CC(O)CN(C)C)C(=O)NC3=O` (configuration not stated) [Gö 7874, Hydrochloride], the relative cell viability came to 0.775 ± 0.031.

In the case of `COc1cc2ncnc(Nc3ccc(O)c(Br)c3)c2cc1OC` [JAK3 Inhibitor II], the relative cell viability is 0.717 ± 0.032.

As for `O=C1C(Cl)=C(N2C(=O)CCC2=O)C(=O)c2ccccc21` [MEK Inhibitor II], the relative cell viability stood at 0.653 ± 0.071.
